# Screens as filed in PubChem.
# Compounds with a hit are over-represented: about 4% of the library has one in this group of screens.
# Rv3671c protease = inhibits the M. tuberculosis serine protease Rv3671c; inhibition, % at 5.96 µM; hit rate 0.048% among 320,000; in the data active = inhibition above about 38%;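 note: extracellular domain of Rv3671c used as enzyme; 0% = enzyme with DMSO and 100% = no enzyme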
# UGM FP inh = blocks M. tuberculosis UGM enzyme. P9WIQ1. purified UGM, fluorescence polarization probe displacement. inhibition, % at 10 µM. hit rate 0.06% among 320,000. AID 504406; in the data active = inhibition above about 10%, passing the limit was not always enough; inconclusive = no clear call, values can overlap the other calls
# Target sequence (P9WIQ1 whole entry, looked up): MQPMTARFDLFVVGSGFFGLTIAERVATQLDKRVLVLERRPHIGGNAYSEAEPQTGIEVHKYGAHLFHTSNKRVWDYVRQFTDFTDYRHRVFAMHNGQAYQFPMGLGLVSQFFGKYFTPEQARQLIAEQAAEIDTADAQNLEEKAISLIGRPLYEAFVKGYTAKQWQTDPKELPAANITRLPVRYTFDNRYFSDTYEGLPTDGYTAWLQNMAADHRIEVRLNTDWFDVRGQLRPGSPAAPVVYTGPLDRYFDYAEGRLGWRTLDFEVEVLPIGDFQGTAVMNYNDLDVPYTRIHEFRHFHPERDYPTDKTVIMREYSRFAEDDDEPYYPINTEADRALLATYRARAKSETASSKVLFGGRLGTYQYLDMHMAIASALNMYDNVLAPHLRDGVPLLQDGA
# FBA Mtb inh = inhibitors of M. tuberculosis fructose-bisphosphate aldolase; P9WQA3; purified M. tuberculosis FBA, fluorescence read-out; inhibition, % at 1 µM; hit rate 2.3% among 360,000; AID 588726; in the data active = inhibition above about 27%;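 note: 0% = vehicle and 100% = reference inhibitor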
# Mtb betalactam = beta-lactam sensitization of Mtb H37Rv. M. tuberculosis H37Rv growth with meropenem, percent inhibition. inhibition, % at 25 µM. hit rate 0.27% among 330,000; call rule not given here;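 note: growth measured after seven days incubation then overnight dye step; 0% = bacteria only wells and 100% = bacteria with antibiotic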
# RecA intein inh = blocks M. tuberculosis RecA intein splicing; cell-free RecA intein splicing, fluorescence; AID 2221; inhibition, % (no concentration beside the values); hit rate 0.75% among 290,000; P9WHJ3; in the data active = inhibition above about 30%; inconclusive = no clear call, values can overlap the other calls;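 note: 0% = vehicle wells and 100% = reference inhibitor control wells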
# GDH-TPI counter = inhibits GDH-TPI coupling enzymes, artifact for Mtb FBA screen; inhibition, % at 4.8 µM; hit rate 1.2% among 360,000; GDH-TPI coupled enzyme counterscreen, NADH absorbance; in the data active = inhibition above about 30%;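 note: 0% = DMSO wells and 100% = wells lacking the enzyme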
# An asterisk follows results filed as active; u = inconclusive; x = no result shown; + = active, no number; ! = repeats disagree.
SMILES,Rv3671c protease,UGM FP inh,FBA Mtb inh,Mtb betalactam,RecA intein inh,GDH-TPI counter
Cc1ccc(S(=O)(=O)Oc2ccccc2/C=N/Nc2ccc(C(=O)O)cc2)cc1,5.3,0.6,12.1,15.6,5.6,50.6*
Cc1ccc(COn2c(-c3ccc(Cl)cc3)nc3ccc([N+](=O)[O-])cc32)cc1,-1.8,-3.8,-0.2,10.2,7.6,18.4
CCc1nn(CC(=O)NCCN2CCN(C)CC2)c(=O)c2cc3c(OC)cccc3n12,5.1,2.4,+,0.1,2.5,11.3
COC(=O)c1sc(NC(=O)c2ccco2)nc1C,-4.4,-3.2,-1.2,3.0,-2.4,40.8*
O=C(O)c1ccc(/C=C(\c2nc3ccccc3[nH]2)c2nc3ccccc3s2)cc1,-1.9,-0.2,-0.7,-0.4,38.9*,65.0*
Cc1ccc(N(CC(=O)Nc2ccc3c(c2)OCCO3)S(=O)(=O)c2c(C)n[nH]c2C)cc1,2.5,-4.6,2.5,-9.4,-2.0,5.0
Cc1c(OCC(=O)NC(Cc2c[nH]c3ccc(O)cc23)C(=O)O)ccc2c3c(c(=O)oc12)CCC3 (centres undefined),-5.3,4.8,7.0,-3.0,-6.6,15.8
COc1cccc(OCc2cc(C3Nc4ccccc4C(=O)N3Cc3ccco3)ccc2OC)c1 (centres undefined),x,x,13.0,x,11.9,3.5
CCOC(=O)c1c(C)oc2c1c(C=NCCO)c(O)c1ccccc12,x,x,-4.4,x,45.7*,10.4
COc1ccccc1[C@@H]1C(c2ccccc2)=NN(c2ccc(Br)cc2)[C@H]1C(=O)N1CCOC1=O,x,x,30.5*,x,x,1.8
Cc1cc(=O)oc2c(CN3CCC(C)CC3)c(O)c(Cl)cc12,8.7,4.5,+,6.8,-108.1,14.7
COc1ccc(Cc2nnc(SCc3ccc([N+](=O)[O-])cc3)o2)cc1,7.2,0.9,-2.7,19.7,0.3,0.0
c1ccc(Nc2nc3ccccc3n3cnnc23)cc1,-6.9,2.1,3.3,-8.4,3.6,30.1
Cc1ccc(NC(=O)CCC(=O)N2CCOCC2)nc1,14.9,1.8,1.2,4.4,-0.7,9.5
COc1ccc(S(=O)(=O)N2CCN(S(=O)(=O)c3ccc4c(c3)OCCO4)CC2)cc1,-10.3,0.9,2.0,-21.8,2.2,-3.1
O=C(O)c1ccc(N/N=C/c2cn(Cc3ccc(F)cc3)c3ccccc23)cc1,14.8,1.4,11.6,10.3,5.0,44.4*
CN(C)c1ccc(C(=O)OCC(=O)c2ccc[nH]2)cc1,-3.4,4.5,0.9,3.3,x,30.8*
COc1ccc(Cl)cc1NC(=O)CSc1nc(=O)n(CCN(C)C)c2c1CCCC2,0.0,-0.2,-2.9,-0.9,-2.7,7.2
CCOC(=O)C1=C(N)n2c(s/c(=C/c3ccco3)c2=O)=C(C(=O)OC)C1c1ccco1 (centres undefined),-8.2,1.2,-6.3,-1.9,2.0,-5.8
COCCNc1oc(/C=C/c2ccccc2)nc1C#N,-3.1,1.7,x,-3.1,-53.7,22.0
O=C(NCc1ccncc1)c1csc([C@@H]2C[C@H](O)[C@@H](CO)O2)n1,x,x,-1.9,x,x,-0.9
CCOC(=O)CN1N=C(/C=C/c2ccccc2)CCC1=O,-3.6,0.8,4.8,-6.4,2.1,17.1
Cc1cc(C)c(CN2CCC(N3CCC(C(=O)NCC4CCCO4)CC3)CC2)cc1C (centres undefined),-5.8,0.4,-4.1,3.6,1.2,-0.4
CC(OC(=O)c1nccnc1N)C(=O)Nc1ccc(S(=O)(=O)N2CCCC2)cc1 (centres undefined),-1.0,x,142.2*,-9.1,-1.9,7.8
COc1cccc(N(CC(=O)NC(C)c2ccccc2)S(C)(=O)=O)c1 (centres undefined),2.1,-1.1,0.8,-17.4,0.1,-5.5
SMILES,Rv3671c protease,UGM FP inh,FBA Mtb inh,Mtb betalactam,RecA intein inh,GDH-TPI counter
COC(=O)C1=CNC=C(C(=O)OC)C1c1ccccc1Cl,4.7,-0.7,+,-5.7,x,8.0
O=C(N/N=C/c1cc([N+](=O)[O-])ccc1O)C1C2CCCCC21 (centres undefined),12.6,1.4,x,87.5,x,x
COc1ccc(C2Nc3ccccc3C(=O)N2NS(=O)(=O)c2ccccc2)c(OC)c1 (centres undefined),5.9,0.1,14.1,9.1,-4.0,7.7
CC(/C=C/c1ccc2c(c1)OCO2)=N/NC(=O)c1cccnc1,3.3,-2.2,-0.7,90.0,-1.3,42.0*
COc1ccc(Cc2nnc(SCC(=O)Nc3c(C)cccc3C)[nH]c2=O)cc1,2.3,3.4,-2.7,-16.3,1.1,6.5
COc1ccc(NC(=O)C(=O)c2cn(CC(=O)N3CCCC3)c3ccccc23)cc1OC,-4.9,-0.2,5.8,-2.4,-1.6,13.7
O=C1NC(=S)N/C1=C\c1cccc([N+](=O)[O-])c1,-1.3,-1.2,0.1,-1.1,0.4,33.5*
COc1ccc(CC2S/C(=N/N=C/c3ccc(O)cc3)NC2=O)cc1 (centres undefined),-10.0,4.5,-0.9,0.2,3.6,15.7
Cc1cccc(NC(=O)c2cnc3sccn3c2=O)c1,-0.4,0.5,2.7,-6.0,-1.6,22.6
CCc1cc(=O)oc2cc(C)c(CN3CCCC3)c(O)c12,1.4,0.3,-1.2,32.5,-5.1,20.5
O=C1NC(=S)N/C1=C/c1cccnc1,-2.3,-2.5,-1.0,-8.8,0.0,45.0*
O=c1[nH]c(-c2ccccn2)cc2ccccc12,-12.2,1.4,120.8*,41.5,5.0,20.1
CCSc1nnc(NC(=O)c2ccc(C)o2)s1,8.8,2.4,-0.3,9.4,2.3,31.8*
COCCNC(=O)c1onc(CSc2ccccc2)c1C(=O)O,-11.5,2.4,0.5,-0.7,-1.7,-0.9
COc1ccc2nc(SCC(=O)NN)cc(C)c2c1,-13.0,-1.4,-0.4,-11.4,41.9*,1.6
CCOC(=O)Nc1ccc2c(C)cc(=O)oc2c1,5.5,0.0,199.3*,19.0,-2.9,28.9
N#C/C(=C(/O)CSc1ccccc1C(=O)O)c1nc2ccccc2s1,0.2,14.5*,-3.9,-2.1,-5.9,73.4*
CC(=O)Nc1ccc(N=Cc2c(O)c(C(=O)Nc3ccccc3)cc3ccccc23)cc1,4.6,6.4,x,20.9,-6.8,x
COc1cc2c(cc1OC)-c1cc(Nc3ccc4c(c3)OCCO4)nc(=O)n1CC2,-5.6,-0.2,3.0,30.0,1.7,36.4*
CC(/C=N\NC(=O)CN1CCN(Cc2ccccc2)CC1)=C\c1ccco1,-11.4,-1.4,-5.6,-4.0,1.7,52.9*
N#CC1=C(N)n2c(s/c(=C\c3ccco3)c2=O)=C(C#N)C1c1ccco1 (centres undefined),7.9,2.7,-0.6,-7.9,3.8,33.2*
N/C(=N\N=C\c1cccs1)SC1CC(=O)N(c2ccc(Br)cc2)C1=O (centres undefined),-50.5,-3.6,-0.7,9.4,-2.3,31.6*
COc1cc(/C=C/C(=O)OCC(=O)Nc2ccc([N+](=O)[O-])cc2)ccc1O,5.5,-2.9,-2.7,4.6,4.3,68.3*
COC(=O)c1ccc(COC(=O)CSCC(=O)Nc2ccc(C)cc2C)cc1,-2.2,-1.1,3.8,52.0,x,3.2
CCOC(=O)C1CCN(C(=O)C(CCSC)NC(=O)COc2ccccc2)CC1 (centres undefined),3.2,-0.9,-1.7,-9.5,x,-5.4
Cc1cc(=O)n2[nH]c(-c3ccc(C(C)(C)C)cc3)cc2n1,-0.6,-1.6,35.9*,59.8,-4.0,11.4
O=S(=O)(Nc1ccc(-c2csc(-c3ccccc3)n2)cc1)c1ccccc1,-181.5,-0.2,-0.2,4.9,5.2,-5.7
